Each structure is given as a SMILES string. A number with no mark means an inactive call. Results filed as inconclusive are left out. Active and inactive are the calls of the source. Unless noted, calls come from the whole dose curve; as a rule, active = well fitted curve in the direction sought with a large enough effect in the repeat runs; inconclusive = weak or mixed curves; inactive = no such curve, though single readings can be large; an effect the other way counts as inactive or inconclusive.

Experimental findings from PubChem BioAssay (Tox21) are described below.

The nature of assay [1]: qHTS RealTime-Glo MT Cell Viability Assay in HEK293 cells - 0 hour (AID 1224880). Note: top concentration of the series differs between compounds; nearly all actives have a fitted effect of over 45% in size. Summed up:
(§1)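 Tox21 screen in HEK293 using RealTime-Glo MT chemistry, with cells and reagent co-dispensed. Luminescence proportional to viable cell number was captured at intervals during 40 h compound exposure at 37 C.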

The nature of assay [2]: A CellTox Green Cytotoxicity Assay to monitor cytotoxicity in HEK293 cells - 32 hour (AID 1224881). Note: nearly all actives have a fitted effect of over 40% in size. Summed up: (§2)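 Seeding of HEK293 cells together with cytotoxicity dye preceded a 5 h incubation at 37 C/5% CO2. Test compounds in DMSO were then added and fluorescence monitored across 40 h.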
Assay [3] can be described thus: A CellTox Green Cytotoxicity Assay to monitor cytotoxicity in HepG2 cells - 0 hour (AID 1224882). Note: nearly all actives have a fitted effect of over 35% in size. The essentials:
(§3)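 Nonlytic assay: viable cells exclude the dye, so fluorescence scales with cell death. HepG2 at 600 cells/well, compounds added after 5 h, signal read across 40 h.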

Assay [4] is described as follows: A CellTox Green Cytotoxicity Assay to monitor cytotoxicity in HepG2 cells - 32 hour (AID 1224883). Note: nearly all actives have a fitted effect of over 50% in size. Summed up: as §3
Assay [5] in a line: A CellTox Green Cytotoxicity Assay to monitor cytotoxicity in HEK293 cells - 8 hour (AID 1224884). Note: nearly all actives have a fitted effect of over 35% in size. The essentials:
as §2

A short description of assay [6]: qHTS RealTime-Glo MT Cell Viability Assay in HepG2 cells - 16 hour (AID 1224885). Note: nearly all actives have a fitted effect of over 50% in size. Summed up:
(§4)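 Tox21 10K library screened in qHTS format on HepG2 cells carrying RealTime-Glo reagents. Compounds were added after a 5 h preincubation, and the luminescent signal from continuous culture was measured repeatedly during 40 h treatment.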

Assay [7] is described as follows: qHTS RealTime-Glo MT Cell Viability Assay in HEK293 cells - 8 hour (AID 1224887). Note: top concentration of the series differs between compounds; nearly all actives have a fitted effect of over 50% in size. Summed up:
as §1

Assay [8] can be described thus: A CellTox Green Cytotoxicity Assay to monitor cytotoxicity in HEK293 cells - 16 hour (AID 1224888). Note: nearly all actives have a fitted effect of over 35% in size. Summed up: as §2
Assay [9] in a line: qHTS RealTime-Glo MT Cell Viability Assay in HepG2 cells - 0 hour (AID 1224889). Note: nearly all actives have a fitted effect of over 50% in size. The essentials:
as §4

A short description of assay [10]: A CellTox Green Cytotoxicity Assay to monitor cytotoxicity in HepG2 cells - 8 hour (AID 1224890). Note: nearly all actives have a fitted effect of over 45% in size. The essentials:
as §3

Assay [11] can be described thus: qHTS assay to identify small molecule antagonists of the estrogen receptor alpha (ER-alpha) signaling pathway using the BG1 cell line in the presence of 0.1 nM 17-beta-estradiol - cell viability counter screen (AID 1259241). Note: nearly all actives have a fitted effect of over 40% in size. Summed up: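 Cytotoxicity counter-screen: live-cell protease activity measured by fluorescence (30 min reagent step) in the same wells. Cells were VM7Luc4E2 with endogenous ER-alpha and ERE-driven luciferase, treated 22 hr at 37C alongside 0.1 nM 17beta-estradiol final.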

The nature of assay [12]: qHTS assay to identify small molecule antagonists of the androgen receptor (AR) signaling pathway using the MDA cell line in the presence of 0.5 nM R1881 - cell viability counter screen (AID 1259242). Note: nearly all actives have a fitted effect of over 45% in size. Summed up: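 R1881 at 0.5 nM final stimulated MDA-kb2 cells during 16 hr compound treatment at 37C. Cytotoxicity read: CellTiter-Fluor fluorescence after 30 min.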
The target in assay [13] is Estrogen receptor (Homo sapiens) (UniProt P03372). In words: qHTS assay to identify small molecule antagonists of the estrogen receptor alpha (ER-alpha) signaling pathway using the BG1 cell line in the presence of 0.1 nM 17-beta-estradiol (AID 1259244). Note: nearly all actives have a fitted effect of over 50% in size. Summed up: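 VM7Luc4E2; 4xERE-luciferase; 0.1 nM E2 final; 22 h co-incubation, 37C; ONE-Glo luminescence after 30 min at room temperature.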

Assay [14] can be described thus: qHTS assay to identify small molecule HDAC inhibitors (AID 1259364).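 Note: wild-type HCT-116 cells with endogenous class I/II HDAC activity; top concentration of the series differs between compounds; nearly all actives have a fitted effect of over 45% in size.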 Summed up: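 Relative class I and II HDAC activity is taken from the luminogenic signal in HCT-116 cells, with compound exposure 2 hr and reagent development 30 min at room temperature.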
A short description of assay [15]: qHTS assay to identify small molecule HDAC inhibitors - cell viability counter screen (AID 1259365). Summed up: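 CellTiter-Glo luminescence (30 min, room temperature) reported viability after a 2 h compound exposure at 37 C. Cells: wild-type HCT-116, 1,500 per well, seeded the night before.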
A short description of assay [16]: qHTS assay to identify small molecule agonists of the sonic hedgehog signaling (Shh) pathway - cell viability counter screen (AID 1259366). Note: nearly all actives have a fitted effect of over 50% in size. Summed up:
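Cytotoxicity counter screen: CellTiter-Fluor reagent added after 23 h compound exposure, then 1 h at 37C and fluorescence read. Cells were 3T3 Gli1-Luc, seeded 2,000 per well and dosed 4 h post-plating.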

Assay [17] in a line: qHTS assay to identify small molecule antagonists of the sonic hedgehog signaling (Shh) pathway - cell viability counter screen (AID 1259367). Note: nearly all actives have a fitted effect of over 55% in size. Summed up:
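Cells: 3T3 Gli1-Luc, 2,000/well, 4 hr pre-incubation. Compounds in DMSO, then conditioned medium. Incubation 24 hr, 37C, 5% CO2. CellTiter-Fluor at 23 hr, 1 hr, fluorescence.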

Assay [18] can be described thus: qHTS assay to identify small molecule phospholipidosis (PLD) inducers (AID 1259344; active = well fitted curve in the direction sought with a large enough effect; an effect the other way counts as inactive or inconclusive; note: potency is the fitted concentration of half-maximal effect). Summed up:
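Phospholipidosis is scored by imaging LipidTOX-stained pits in HepG2 cells exposed to compound for 24 h at 37 C; pit counts and integrated intensities per well and per cell serve as outputs.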

Assay [19] concerns the target Androgen receptor (Homo sapiens) (UniProt P10275). As to the kind of experiment: qHTS assay to identify small molecule antagonists of the androgen receptor (AR) signaling pathway using the MDA cell line in the presence of 0.5 nM R1881 (AID 1259243). Note: nearly all actives have a fitted effect of over 50% in size. The essentials:
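We exposed MDA-kb2 cells to compounds under 0.5 nM R1881 stimulation for 16 hr at 37C and quantified MMTV-driven luciferase by luminescence.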

Sequence of Estrogen receptor (Homo sapiens) (P03372 whole entry, looked up): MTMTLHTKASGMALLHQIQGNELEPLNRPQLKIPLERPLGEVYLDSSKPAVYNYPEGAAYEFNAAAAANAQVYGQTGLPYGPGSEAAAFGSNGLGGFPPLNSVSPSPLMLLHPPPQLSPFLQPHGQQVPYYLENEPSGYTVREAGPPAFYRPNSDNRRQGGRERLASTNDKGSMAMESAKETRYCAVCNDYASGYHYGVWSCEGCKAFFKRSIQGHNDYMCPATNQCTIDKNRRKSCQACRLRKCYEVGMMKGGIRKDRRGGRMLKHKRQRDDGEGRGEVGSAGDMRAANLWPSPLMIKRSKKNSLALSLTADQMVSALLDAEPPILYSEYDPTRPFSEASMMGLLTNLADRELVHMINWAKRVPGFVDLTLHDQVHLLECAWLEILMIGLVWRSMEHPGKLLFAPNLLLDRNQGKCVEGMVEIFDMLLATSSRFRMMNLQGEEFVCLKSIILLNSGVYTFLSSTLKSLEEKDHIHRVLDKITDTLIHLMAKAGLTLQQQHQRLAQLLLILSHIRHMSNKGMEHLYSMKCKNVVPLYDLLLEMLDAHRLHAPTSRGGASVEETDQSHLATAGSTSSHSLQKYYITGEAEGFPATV
Sequence of Androgen receptor (Homo sapiens) (P10275 whole entry, looked up): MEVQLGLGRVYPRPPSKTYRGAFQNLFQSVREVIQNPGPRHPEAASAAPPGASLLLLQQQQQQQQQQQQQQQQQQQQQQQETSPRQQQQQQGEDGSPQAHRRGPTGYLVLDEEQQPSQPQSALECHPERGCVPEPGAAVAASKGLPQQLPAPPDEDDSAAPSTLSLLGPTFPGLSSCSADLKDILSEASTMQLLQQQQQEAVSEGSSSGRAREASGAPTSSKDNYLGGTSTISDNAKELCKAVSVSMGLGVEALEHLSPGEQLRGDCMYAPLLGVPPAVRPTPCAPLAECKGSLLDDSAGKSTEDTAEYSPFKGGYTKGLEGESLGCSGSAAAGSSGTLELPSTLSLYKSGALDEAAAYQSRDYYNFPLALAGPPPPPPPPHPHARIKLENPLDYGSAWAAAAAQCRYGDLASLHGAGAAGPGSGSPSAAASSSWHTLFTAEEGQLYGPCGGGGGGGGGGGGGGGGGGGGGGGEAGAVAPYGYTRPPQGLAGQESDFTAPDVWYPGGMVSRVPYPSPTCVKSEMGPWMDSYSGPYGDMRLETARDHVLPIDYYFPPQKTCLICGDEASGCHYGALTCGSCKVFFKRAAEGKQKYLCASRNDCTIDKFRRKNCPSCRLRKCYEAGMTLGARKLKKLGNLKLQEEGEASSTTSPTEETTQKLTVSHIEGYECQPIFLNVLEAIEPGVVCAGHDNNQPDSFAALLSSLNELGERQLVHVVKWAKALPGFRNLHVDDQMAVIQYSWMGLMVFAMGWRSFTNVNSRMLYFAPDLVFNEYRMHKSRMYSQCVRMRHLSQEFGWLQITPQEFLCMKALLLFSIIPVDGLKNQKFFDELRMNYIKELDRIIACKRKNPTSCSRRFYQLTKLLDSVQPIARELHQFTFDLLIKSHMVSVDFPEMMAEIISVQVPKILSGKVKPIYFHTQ

Regarding `CCCC(=O)OCc1ccccc1`, the Potency result in assay [1], in [2], in assay [3], in [4], in [5] and in [7] was “inactive” in each case. For the same molecule, the Potency entry in assay [8], in assay [9], in assay [10], in assay [11], in assay [12] and in [13] was “inactive” in each case. Moreover, the Potency entry in assay [14], in assay [16] and in assay [17] was “inactive” in each case. In addition, the outcome in assay [6] and in assay [15] was inactive.

With `CC1(C)CC(O)CC(C)(C)N1[O]`, the Potency result in [1], in assay [2], in assay [3], in assay [4], in assay [5] and in assay [7] was “inactive” each time. For the same molecule, the Potency result in [9], in assay [10], in [11], in [12], in [13] and in assay [14] was “inactive” throughout. In addition, the Potency entry in [16] and in [17] was “inactive” throughout. In addition, the molecule was called inactive in [6] and in assay [15].

Turning to `C[C@]12CCC(=O)C=C1[C@@H]1C[C@@H]1[C@H]1[C@@H]3[C@@H]4C[C@@H]4[C@@]4(CCC(=O)O4)[C@@]3(C)CC[C@@H]12`, the Potency entry in assay [1], in assay [2], in assay [3], in assay [4], in [5] and in assay [7] was “inactive” each time. Also, the Potency entry in assay [8], in assay [9], in [10], in assay [11], in [12] and in assay [14] was “inactive” throughout. In addition, the Potency entry in assay [16] and in [17] was “inactive” in each case. Moreover, the outcome in assay [6] and in [15] was inactive. Besides, the Potency in [18] was 11.2 µM (active).

Regarding `CCOC(=O)CC(O)(CC(=O)OCC)C(=O)OCC`, the Potency entry in assay [1], in assay [2], in [3], in assay [4], in assay [5] and in assay [7] was “inactive” in each case. The Potency result in assay [8], in assay [9], in assay [10], in assay [11], in [12] and in assay [13] was “inactive” in each case. Also, the Potency entry in assay [14], in [16] and in [17] was “inactive” throughout. The outcome in [6] and in assay [15] was inactive.

On to `CCC[Si](OC)(OC)OC`, for which the Potency result in assay [1], in assay [2], in assay [3], in assay [4], in assay [5] and in [7] was “inactive” each time. In addition, the Potency result in assay [8], in assay [10], in assay [11], in assay [12], in assay [19] and in assay [13] was “inactive” each time. For the same molecule, in assay [14], the Potency entry is “inactive”. For the same molecule, the molecule was classed as inactive in assay [6] and in assay [15].

Consider `O=C(OCCCCCOC(=O)c1ccccc1)c1ccccc1`, for which the Potency entry in assay [1], in [2], in assay [3], in assay [4], in [5] and in assay [8] was “inactive” in each case. The Potency entry in assay [9], in assay [10], in [11], in [12], in assay [13] and in assay [14] was “inactive” in each case. Moreover, the Potency entry in assay [17] was “inactive”. Besides, the outcome in assay [6] was inactive.

Take `O=C(O)c1cc(C(=O)O)cc([N+](=O)[O-])c1`: the Potency entry in assay [1], in [2], in assay [3], in [4], in assay [5] and in [7] was “inactive” throughout. Moreover, the Potency entry in assay [8], in assay [9], in assay [10], in assay [11], in assay [12] and in assay [14] was “inactive” throughout. The Potency result in assay [16] and in assay [17] was “inactive” in each case. The molecule was classed as inactive in assay [6] and in assay [15].

Take `CCCCCO`: the Potency result in [1], in [2], in [3], in assay [4], in [5] and in [7] was “inactive” each time. The Potency result in assay [8], in assay [9], in assay [10], in assay [11], in [12] and in [13] was “inactive” in each case. The Potency result in assay [14], in assay [16] and in assay [17] was “inactive” in each case. In addition, the result in assay [6] and in [15] was inactive.
